PubChem BioAssay
The source made the active and inactive calls. The rule behind the calls is not given here.

What was measured:
[1] = system: Botulinum neurotoxin type F light chain protease (Clostridium botulinum); assay: Botulinum neurotoxin type F light chain protease inhibition, multiplex microsphere flow cytometry, validation set (AID 588459); conditions: multiplex microsphere protease substrate cleavage assay, at 10 µM, hits give high values
[2] = target: Botulinum neurotoxin type A (Clostridium botulinum) (UniProt P0DPI0); assay: BoNT/A light chain protease inhibitors, biochemical, multiplex microsphere flow cytometry, validation set (AID 588460); conditions: at 10 µM, hits give high values
[3] = target: Lethal factor (Bacillus anthracis) (UniProt P15917); assay: Lethal factor protease inhibitors, Bacillus anthracis, multiplex microsphere cleavage assay, validation set (AID 588461); conditions: flow cytometry, at 10 µM, hits give high values

Measured: inhibition

Lethal factor (Bacillus anthracis), sequence (P15917 whole entry, looked up): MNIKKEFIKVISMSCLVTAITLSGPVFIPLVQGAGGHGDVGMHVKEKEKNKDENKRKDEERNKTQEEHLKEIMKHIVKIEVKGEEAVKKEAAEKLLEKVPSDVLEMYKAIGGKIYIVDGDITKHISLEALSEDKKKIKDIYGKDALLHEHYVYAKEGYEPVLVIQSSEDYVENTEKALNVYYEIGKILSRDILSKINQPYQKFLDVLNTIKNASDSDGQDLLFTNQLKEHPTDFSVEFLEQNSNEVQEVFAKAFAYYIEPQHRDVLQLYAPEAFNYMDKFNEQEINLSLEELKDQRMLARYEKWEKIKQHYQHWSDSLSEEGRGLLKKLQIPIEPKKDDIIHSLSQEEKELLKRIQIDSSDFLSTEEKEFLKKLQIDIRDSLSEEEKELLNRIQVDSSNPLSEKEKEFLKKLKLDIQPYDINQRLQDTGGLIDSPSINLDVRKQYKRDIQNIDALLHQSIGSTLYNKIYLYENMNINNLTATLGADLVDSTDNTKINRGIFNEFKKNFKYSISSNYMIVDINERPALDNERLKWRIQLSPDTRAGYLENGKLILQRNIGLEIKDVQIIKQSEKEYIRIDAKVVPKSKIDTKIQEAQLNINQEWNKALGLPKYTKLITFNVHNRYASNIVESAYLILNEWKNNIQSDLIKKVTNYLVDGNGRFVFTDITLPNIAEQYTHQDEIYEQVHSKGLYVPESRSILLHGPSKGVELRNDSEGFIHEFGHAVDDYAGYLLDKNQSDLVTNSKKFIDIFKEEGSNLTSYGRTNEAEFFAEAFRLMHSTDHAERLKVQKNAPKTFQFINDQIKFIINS
Botulinum neurotoxin type A (Clostridium botulinum), sequence (P0DPI0 whole entry, looked up): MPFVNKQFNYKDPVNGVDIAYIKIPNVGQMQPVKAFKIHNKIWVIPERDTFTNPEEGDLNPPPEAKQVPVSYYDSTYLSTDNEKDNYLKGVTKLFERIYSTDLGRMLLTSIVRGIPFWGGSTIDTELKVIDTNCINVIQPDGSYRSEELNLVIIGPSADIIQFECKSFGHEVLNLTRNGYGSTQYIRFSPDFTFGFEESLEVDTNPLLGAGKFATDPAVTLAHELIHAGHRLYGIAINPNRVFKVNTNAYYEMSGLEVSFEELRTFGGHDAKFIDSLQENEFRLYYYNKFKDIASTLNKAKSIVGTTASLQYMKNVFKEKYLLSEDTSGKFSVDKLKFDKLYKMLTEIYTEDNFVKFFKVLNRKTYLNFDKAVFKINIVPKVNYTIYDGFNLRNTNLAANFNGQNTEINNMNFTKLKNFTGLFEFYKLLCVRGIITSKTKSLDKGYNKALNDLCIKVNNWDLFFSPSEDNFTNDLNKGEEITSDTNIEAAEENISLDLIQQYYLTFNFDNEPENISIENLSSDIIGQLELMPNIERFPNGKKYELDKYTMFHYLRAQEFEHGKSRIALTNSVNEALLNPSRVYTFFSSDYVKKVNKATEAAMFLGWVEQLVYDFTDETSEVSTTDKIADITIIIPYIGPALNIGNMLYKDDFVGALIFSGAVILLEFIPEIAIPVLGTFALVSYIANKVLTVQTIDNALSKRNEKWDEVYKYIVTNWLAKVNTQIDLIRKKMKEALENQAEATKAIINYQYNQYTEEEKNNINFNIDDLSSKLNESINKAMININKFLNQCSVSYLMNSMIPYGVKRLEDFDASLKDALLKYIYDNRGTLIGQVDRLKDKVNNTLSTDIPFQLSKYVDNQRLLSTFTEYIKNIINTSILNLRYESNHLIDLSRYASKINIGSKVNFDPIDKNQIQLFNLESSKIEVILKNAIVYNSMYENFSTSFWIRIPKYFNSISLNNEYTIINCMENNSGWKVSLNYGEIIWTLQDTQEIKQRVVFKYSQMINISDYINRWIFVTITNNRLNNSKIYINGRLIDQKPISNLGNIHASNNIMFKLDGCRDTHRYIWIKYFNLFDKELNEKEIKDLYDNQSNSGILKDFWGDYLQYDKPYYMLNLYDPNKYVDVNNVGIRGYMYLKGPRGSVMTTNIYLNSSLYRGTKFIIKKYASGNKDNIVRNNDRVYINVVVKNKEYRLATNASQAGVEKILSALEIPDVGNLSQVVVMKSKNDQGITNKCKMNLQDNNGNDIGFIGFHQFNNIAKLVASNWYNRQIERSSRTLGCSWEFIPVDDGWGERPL

COc1ccc2nc(NC(=O)Nc3ccccc3)sc2c1
inactive: [1] -3.1% | [2] -2.6% | [3] -2.7%

COc1ccc(O)c(N)c1
inactive: [1] -8.6% | [2] -3.6% | [3] -19.6%

CC(C)(C)OC(=O)COc1cc(OCC(=O)OC(C)(C)C)c2c(=O)cc(-c3ccccc3)oc2c1
inactive: [1] 1.4% | [2] 0.8% | [3] -7.2%

Cn1c(Oc2ccc3c(c2)OCO3)nc2c1c(=O)n(Cc1ccccc1)c(=O)n2C
inactive: [1] 1.4% | [2] -0.3% | [3] -0.5%

C[C@H]1O[C@H]1P(=O)(O)O
inactive: [1] -0.1% | [2] 1.1% | [3] -2%

CCOc1ccc2nc(N/C(N)=N/S(C)(=O)=O)nc(C)c2c1
inactive: [1] 2.1% | [2] -0.1% | [3] 2.4%

COc1ccccc1C(O)c1nccn1C (configuration not stated)
inactive: [1] 1.9% | [2] -0.7% | [3] 0.4%

CC(=O)Nc1ccc(CN2CCN(C3CCCCC3)C(CCO)C2)cc1 (configuration not stated)
inactive: [1] -0.2% | [2] -1.1% | [3] -3.7%

CC(C(=O)O)c1ccc(N2Cc3ccccc3C2=O)cc1 (configuration not stated)
inactive: [1] 1.4% | [2] -1.6% | [3] -4.3%

OC(COCc1ccccc1)CN1CCN(Cc2ccc3c(c2)OCO3)CC1 (configuration not stated)
inactive: [1] 0.6% | [2] 0.3% | [3] 2.8%

CC(=O)CCc1oc2ccccc2c1-c1ccccc1
inactive: [1] -0.7% | [2] -1.4% | [3] -3.1%

O=C(O)CCCCCNC(=O)Nc1ccc2c(c1)OCCO2
inactive: [1] 1.3% | [2] -1.4% | [3] -10.1%

CCOC(=O)Nc1ccc2c(c1)N(C(=O)CCN1CCOCC1)c1ccccc1S2
inactive: [1] -1.6% | [2] -1.4% | [3] 0.2%

COc1ccccc1OCC(O)COC(N)=O (configuration not stated)
inactive: [1] -3.8% | [2] -1.3% | [3] -6.8%

CC[n+]1ccc2cc(OC)c(OC)cc2c1Cc1ccc(OC)c(OC)c1
inactive: [1] -0.2% | [2] 0.7% | [3] -0.5%

c1ccc(-c2ccc(C(c3ccccc3)n3ccnc3)cc2)cc1 (configuration not stated)
inactive: [1] -0.7% | [2] -1.3% | [3] -1.4%

O=C(O)c1ccc(-c2ccc(O)c(F)c2)cc1
inactive: [1] -6.5% | [2] -1.7% | [3] 0.4%

c1ccc(CC2=NCCN2)cc1
inactive: [1] 1.9% | [2] -1.4% | [3] -4.7%

CC1(C)CC(=O)C(C2(O)C(=O)Nc3ccccc32)CO1 (configuration not stated)
inactive: [1] -0.1% | [2] -1.6% | [3] -6%

CC(C)(C)N1NC2(CCCCC2)NC1=S
inactive: [1] 4.9% | [2] -1.4% | [3] -1.4%

CC(C)(C)c1csc(N/N=C/c2cccnc2)n1
inactive: [1] -3.3% | [2] 0.5% | [3] 0.6%

CC(CCc1ccccc1)NC(=O)/C=C/c1ccccc1 (configuration not stated)
inactive: [1] 4.2% | [2] 0.4% | [3] 1.8%

O=C1NCC2=C1C(c1ccccc1)Nc1ccccc1N2 (configuration not stated)
inactive: [1] 2.4% | [2] 0.1% | [3] -4.9%

O=c1[nH]cnc2[nH]ncc12
inactive: [1] 4.1% | [2] 0.8% | [3] -1.1%

O=C(c1ccccc1F)c1cc2c(cc1[N+](=O)[O-])OCCO2
inactive: [1] 5.4% | [2] -0.4% | [3] 3.6%

C[C@@H]1C[C@H]2[C@@H]3C[C@H](F)C4=CC(=O)C=C[C@]4(C)[C@@]3(F)[C@@H](O)C[C@]2(C)[C@@]1(O)C(=O)CO
inactive: [1] 0.3% | [2] 0.4% | [3] 0.5%

CC12CCC(C(=O)NCc3ccc4c(c3)OCO4)(CC1=O)C2(C)C (configuration not stated)
inactive: [1] 1.9% | [2] 1.2% | [3] 4.8%

COC(=O)c1ccc(C(=O)OC)c(NC(=O)C(C)C)c1
inactive: [1] -0.3% | [2] -1.3% | [3] -1.4%

CC(=O)N(CCC1(C(C)C)CCOC(C)(C)C1)Cc1ccco1 (configuration not stated)
inactive: [1] -2% | [2] -1.4% | [3] 0.2%

OCCN(Cc1nc(-c2ccc3c(c2)OCO3)no1)Cc1cccs1
inactive: [1] 2.4% | [2] 0.4% | [3] 2%

COc1ccc(OC)c(NC2=C(Cl)C(=O)N(Cc3ccccc3)C2=O)c1
inactive: [1] 0% | [2] -2.2% | [3] -12.4%

COc1cc(/C=C/C(=O)N2CCCC2)cc(OC)c1OC
inactive: [1] -1.5% | [2] 0.4% | [3] 4.4%

c1coc(-c2nnc3n2C2(CCCC2)Cc2ccccc2-3)c1
inactive: [1] 2.5% | [2] -1.4% | [3] -5.9%

COc1ccc(-c2coc3c(CN4CCOCC4)c(O)ccc3c2=O)cc1
inactive: [1] 2.6% | [2] 0.6% | [3] 4.1%

COc1ccc(CCN2CNc3c(c(=O)n(C)c(=O)n3C)C2)cc1OC
inactive: [1] 22.1% | [2] 8% | [3] 4.8%

COc1ccc2[nH]c(=O)c3c(c2c1)OC(C)(C)C=C3
inactive: [1] 1.1% | [2] 0.3% | [3] -4.6%

CCC(=O)c1ccc(OCc2ccc(C(=O)OC)cc2)cc1
inactive: [1] -1.6% | [2] 0.7% | [3] -3.4%

Cn1cc(CN2CCN(CCO)CC2)c(-c2ccc(Oc3ccccc3)cc2)n1
inactive: [1] 2.6% | [2] 0.5% | [3] -1.5%

O=C(CCSc1ccccc1)N1CCCC1
inactive: [1] 1.2% | [2] -0.9% | [3] -2.3%

Cc1ccc(S(=O)(=O)NC(=O)Nc2cc(C)ccc2F)cc1
inactive: [1] 3% | [2] -0.1% | [3] -4.1%

O=C1CC[C@@H](CN(Cc2ccccc2)Cc2cn[nH]c2-c2cc3ccccc3o2)N1
inactive: [1] 3.7% | [2] 1.2% | [3] -0.2%

O=C(O)c1ccccc1O
inactive: [1] 0.4% | [2] -0.5% | [3] 2.3%

COc1ccc2[nH]cc(C(=O)CCl)c2c1
inactive: [1] -3.7% | [2] -1.3% | [3] -5.3%

CN(C)C(=O)C(CCN1CCC(O)(c2ccc(Cl)cc2)CC1)(c1ccccc1)c1ccccc1
inactive: [1] -1.4% | [2] -1.4% | [3] 7.3%
